Experimental data: ChEMBL document CHEMBL1201862, “PubChem BioAssay data set” (2004)
Out of some 390,000 compounds screened, about 910 (0.23%) were called active. About 5% were inconclusive and are not listed. The rule behind the calls is not given here. Many of the other results were omitted from the sample, so actives are more common in it than they were.

Molecular target: T1, Ubiquitin carboxyl-terminal hydrolase 1 (Homo sapiens) (UniProt O94782)
T1 sequence (whole entry): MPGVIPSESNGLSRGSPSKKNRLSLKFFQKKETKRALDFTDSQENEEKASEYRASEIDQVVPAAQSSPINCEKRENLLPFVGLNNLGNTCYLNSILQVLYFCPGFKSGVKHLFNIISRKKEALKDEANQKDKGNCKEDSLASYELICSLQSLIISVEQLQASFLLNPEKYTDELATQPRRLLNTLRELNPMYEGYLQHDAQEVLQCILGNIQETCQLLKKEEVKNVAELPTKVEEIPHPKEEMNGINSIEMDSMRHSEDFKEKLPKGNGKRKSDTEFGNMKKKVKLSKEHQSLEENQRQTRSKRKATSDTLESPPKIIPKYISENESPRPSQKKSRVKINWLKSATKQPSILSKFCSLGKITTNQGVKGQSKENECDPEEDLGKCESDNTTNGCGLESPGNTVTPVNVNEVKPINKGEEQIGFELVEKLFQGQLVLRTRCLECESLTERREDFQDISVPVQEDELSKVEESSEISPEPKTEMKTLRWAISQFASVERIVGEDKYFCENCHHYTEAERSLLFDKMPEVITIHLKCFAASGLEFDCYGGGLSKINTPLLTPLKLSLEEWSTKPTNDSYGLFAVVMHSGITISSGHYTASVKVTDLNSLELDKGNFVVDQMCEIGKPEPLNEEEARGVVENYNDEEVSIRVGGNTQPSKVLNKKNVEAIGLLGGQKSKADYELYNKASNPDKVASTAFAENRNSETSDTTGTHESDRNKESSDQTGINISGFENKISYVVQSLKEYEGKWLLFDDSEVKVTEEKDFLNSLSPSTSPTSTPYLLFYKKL
Test: Inhibitors of USP1/UAF1: Primary Screen.
Format: functional

Q: Which Potency does the source give for CCOC(=O)C(C)C(C)=O (stereo unspecified) here?
A: Its Potency is 355 µM (active).
